Compound activity deposited in PubChem BioAssay by Center for Chemical Genomics, University of Michigan.
Dicer processing: blocks human Dicer maturation of pre-miR-21; Q9UPY3; cat-ELCCA pre-miR-21 Dicer processing, chemiluminescence; active compounds read high; z-score at 25 µM; 47,000 tested, 6% active; AID 1347074; in the data active = z-score above about 3, passing the limit was not always enough;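 also: plate controls were vehicle for no effect and no enzyme for full effect; higher signal means more uncleaved substrate so more Dicer inhibition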
The depositor's hits bear a star. The full list was thinned out, with hits kept by preference.

SMILES | Dicer processing
CN(C)c1ccc(C2C(C#N)=C(N)Oc3c2sc2ccccc32)cc1 (stereo not given) | 6.01*
COc1ccc2nc(C)cc(Nc3ccc(Br)cc3)c2c1 | 5.05*
COc1cc(C2SCCS2)cc(Br)c1OC(=O)NC(=O)c1c(F)cccc1F | 1.89
Fc1cccc(CN2CCN(C3CCCC3)CC2)c1 | 3.78*
COc1ccc(OC)c(C2Nc3ccccc3NC3=C2C(=O)CC(c2ccc(OC)c(OC)c2)C3)c1 (stereo not given) | 0.31
COc1cccc(C2=NN(S(C)(=O)=O)C(c3cn(-c4ccccc4)nc3-c3ccccc3)C2)c1 (stereo not given) | -1.21
CCOC(=O)CSCc1c(C)c(C)c(C)c(C)c1C | -0.06
CCOC(=O)NNC(=S)Nc1ccccc1Cl | -0.07
COc1ccc(S(=O)(=O)NCCNC(=O)N2CCOCC2)cc1 | -0.42
CN(C)c1ccc(C2CC(=O)c3ccccc3N2)cc1 (stereo not given) | 2.42
COc1ccc(Cl)cc1N1C(=O)C2C(c3ccccc3)OC3(C(=O)c4ccccc4C3=O)C2C1=O (stereo not given) | 4.06*
Nc1ccc(-c2nc3ccccc3o2)cc1 | 1.62
O=C(Nc1ccc(Cl)cc1O)c1ccco1 | 5.69*
FC(F)(F)c1cc(-c2ccccc2)nc2ncnn12 | -0.01
CC(/C=N/OC(=O)c1cc2ccccc2s1)=N\Nc1c(Cl)cc(Cl)cc1Cl | -0.37
CN(C)c1ccc(NS(=O)(=O)c2ccccc2)cc1C(=O)O | -0.63
CCOc1cc(N2CCOCC2)c(OCC)cc1NC(C)=O | 2
CCOc1ccc2c(c1)C(=O)c1cc(O)ccc1-2 | 1.01
CCOc1ccccc1/C=C1N=C(/C=C/c2ccccc2)OC/1=O | 2.02
O=C(Nc1ccc(Cl)cc1)N1CCOC1c1cccs1 (stereo not given) | 4.16*
Cc1ccc2oc(-c3cc(N)ccc3Cl)nc2c1 | 2.71
Cc1nn2c3c(cnc2c1-c1ccccc1)C(=O)CC(c1ccc(Cl)cc1)C3 (stereo not given) | 0.4
COC(=O)c1ccc(S(=O)(=O)NC2CCN(Cc3ccccc3)CC2)n1C | 0.61
CCCN(C(=O)CC#N)C(=O)Nc1ccccc1C | 0
CC(C)NC(=O)O/N=C/c1csc([N+](=O)[O-])c1 | 0.58
SMILES | Dicer processing
COc1ccccc1-c1coc2cc(OCCc3ccccc3)ccc2c1=O | 1.99
O=c1cc(-c2cc(Br)cc3c2OCOC3)oc2ccccc12 | 3.49*
Cc1cc(C)c(S(=O)(=O)Nc2cccc3ccc(C)nc23)c(C)c1 | -0.95
COc1ccc(Cn2c(=O)oc3ccccc32)cc1OC | -0.24
Cc1ccc(-n2cnc3c(sc4nc(N5CCOCC5)c5c(c43)CC(C)(C)OC5)c2=O)cc1 | 0.71
CCCCNC(=O)O/N=C(\C)c1ccc2cc(OC)ccc2c1 | -1.21
Cc1ccc(-c2oc3ccc(C)cc3c(=O)c2O)cc1 | -2.19
CCOC(=O)C1=C(C)NC2=C(C(=O)c3ccccc32)C1c1cccc(OC)c1 (stereo not given) | -1.64
Cc1ccc(-n2nc(C)c3c(C)cc(=O)oc32)cc1Cl | 0.61
FC(F)(F)c1c2c(nc3cc(-c4ccc(Cl)cc4)nn13)-c1ccccc1C2 | -1.27
C=CCN1C(=O)C(O)(CC(=O)c2ccc(OC)cc2OC)c2cc(Br)ccc21 (stereo not given) | -0.27
CC(C)(C)c1cc(C(N)=O)n(Cc2ccccc2)n1 | 0.3
COc1ccc(N2CCN(C(=O)c3cc4n(n3)C(C(F)(F)F)CC(c3ccco3)N4)CC2)cc1 (stereo not given) | 0.83
CC1(C)Cc2c(c(N3CCOCC3)nc3sc(C(=O)c4ccccc4)c(N)c23)CS1 | 2.76
CC1(C)CC(=O)C(C(C2=C(O)CC(C)(C)CC2=O)c2cc(Br)ccc2O)C(=O)C1 (stereo not given) | -0.06
O=S(=O)(c1ccccc1)n1nc(-c2ccccc2)nc1NCc1ccc(F)cc1 | 1.88
CCc1cc2c(=O)c(-c3nc4ccccc4[nH]3)coc2c(CN2CCC(C)CC2)c1O | 4.91*
CC(=O)c1c(C)[nH]c(-c2ccc(C)cc2)nc1=S | -0.59
Cc1c(S(=O)(=O)c2ccccn2)c(N)n(Cc2ccc(C(F)(F)F)cc2)c1C | -2.14
CC1(C)Cc2c(c(N3CCCC3)nc3sc4c(N5CCCC5)ncnc4c23)CO1 | -0.5
CC(C#N)(Nc1ccc(Cl)cc1)c1ccccc1 (stereo not given) | 2.84
C(=C\N1CCCCC1)/c1nnnn1-c1ccc(-c2ccccc2)cc1 | 0.97
CN(C)CCCNc1sc(-c2ccccn2)c([N+](=O)[O-])c1[N+](=O)[O-] | 0.03
CC(C)=NN/C(N)=N/C(=S)Nc1ccccc1 | 3.99*
Cc1ccc(C(=O)C2C(=O)c3ccccc3C2=O)cc1 | 0.21
O=C(NC(=O)c1ccccc1Cl)c1ccccc1O | 0.32
C=CCN1C(=O)C(O)(CC(=O)c2ccccc2OC)c2ccccc21 (stereo not given) | 1.06
Clc1ccc(CSc2ncc(-c3ccc(Cl)cc3)[nH]2)cc1 | 0.75
O=C1OC(c2ccc(Cl)cc2)=N/C1=C/c1cccc([N+](=O)[O-])c1 | 3.63*
